Gal4-VP16 FLuc – inhibits Gal4-VP16 luciferase reporter, ROR gamma counter-screen; Potency, µM (doses to about 53.6 µM), for the others: at the highest dose activity, negative = inhibition, hits mostly inhibitors; AID 2546; Drosophila S2 Gal4-VP16 UAS-luciferase, luminescence, 20 h; 310,000 tested, 3.5% active;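 note: Gal4-VP16 expression switched on by copper sulfate through the metallothionein promoter; nearly all actives have a fitted effect of over 50% in size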
Luc counter – blocks Kinase-Glo luciferase, a counter-screen artifact | Potency, µM (series often up to 38.3 µM), without a hit: at the top dose activity change, negative = inhibition, usual class: inhibitors | Q27757 | Kinase-Glo luciferase, ATP luminescence, 8 min | 200,000 tested, 0.28% active | AID 1379; note: nearly all actives have a fitted effect of over 60% in size
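Recombinant Kinase-Glo luciferase, 10 uM ATP (linear range), luciferin; imidazole pH 7.2 / KCl / MgCl2 / Tween / BSA buffer; 8 min RT; luminescence.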
RORg inh – inhibitors of mouse ROR gamma transcriptional activity; Potency, µM (doses to about 53.6 µM), for the others: at the highest dose activity change, negative = inhibition, most hits filed as inhibitors; Drosophila S2 Gal4-RORgamma UAS-luciferase reporter, 20 h; 310,000 tested, 5.4% active; P51450; note: nearly all actives have a fitted effect of over 60% in size
Target sequence (P51450 whole entry, looked up, the tested form may be a part): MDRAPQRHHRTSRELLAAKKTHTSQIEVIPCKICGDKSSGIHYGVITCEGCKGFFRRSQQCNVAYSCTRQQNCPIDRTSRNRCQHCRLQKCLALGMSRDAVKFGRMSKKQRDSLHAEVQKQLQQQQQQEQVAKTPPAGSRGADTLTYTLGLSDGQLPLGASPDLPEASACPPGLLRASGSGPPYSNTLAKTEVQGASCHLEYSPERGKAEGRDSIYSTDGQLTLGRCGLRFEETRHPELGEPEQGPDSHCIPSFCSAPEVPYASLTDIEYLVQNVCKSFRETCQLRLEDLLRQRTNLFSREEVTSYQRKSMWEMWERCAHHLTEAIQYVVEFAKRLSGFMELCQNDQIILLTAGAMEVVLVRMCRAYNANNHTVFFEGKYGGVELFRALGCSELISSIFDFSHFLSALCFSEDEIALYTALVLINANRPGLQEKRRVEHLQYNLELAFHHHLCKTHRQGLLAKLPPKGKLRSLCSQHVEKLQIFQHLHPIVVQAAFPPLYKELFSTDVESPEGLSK
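Read-out: Photinus luciferase luminescence; inhibitors lower reporter signal. Insect Schneider cells with Gal4-ROR gamma fusion under metallothionein promoter, UAS reporter; 700 uM final copper sulfate induction, 20 hr, ambient temperature.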
An asterisk follows results filed as active; [ ] = remark or other dose. The list is not random: actives were taken first. Their share in the collection is about 6.2%. Calls come from the whole dose curve; as a rule, active = well fitted curve in the direction sought with a large enough effect; inconclusive = small, poorly fitted or top-dose-only effect, or another doubt; inactive = no such curve, though single readings can be large; an effect the other way counts as inactive or inconclusive. % is set by controls: 0 for no effect and ±100 for the full control effect; potency is the fitted concentration of half-maximal effect.

What do the screens show for `Cc1c(NC(=S)NC(=O)c2ccccc2Br)c(=O)n(-c2ccccc2)n1C`?
Gal4-VP16 FLuc: -4%; RORg inh: 1%

Results for CC1CCCN(C(=O)c2ccc3c(=O)n(C4CCCC4)c(=S)[nH]c3c2)C1 (stereo not drawn) ?
Gal4-VP16 FLuc: -14%[10 µM]; Luc counter: 1%; RORg inh: 10%

What do the screens show for `NC(=O)c1cc2ccccc2o/c1=N\NC(=O)c1ccc(F)cc1`?
Gal4-VP16 FLuc: -9%; RORg inh: 0%

How did CCOC(=O)c1oc2ccc(S(=O)(=O)n3nc(-c4ccc(OC)cc4)cc3N)cc2c1C do in these assays?
Gal4-VP16 FLuc: -16%; Luc counter: 2%; RORg inh: 29%

Results for Cc1ccc(C(=O)NCCn2cc(SCC(=O)Nc3nnc(C)s3)c3ccccc32)cc1 ?
Gal4-VP16 FLuc: 1%; Luc counter: 1%; RORg inh: 14µM*

What do the screens show for `CC(NC(=S)Nc1ccccc1Cl)C(c1cccs1)N1CCCC1` (stereo not drawn)?
Gal4-VP16 FLuc: inconclusive; Luc counter: -4%; RORg inh: 7.9µM*

What do the screens show for `CCC/C=N/NC(=O)c1[nH]c2c([N+](=O)[O-])cccc2c1C`?
Gal4-VP16 FLuc: -28%; Luc counter: 1%; RORg inh: inconclusive

What do the screens show for `CCOc1ccc(NC(=S)NCCCN2CCOCC2)cc1`?
Gal4-VP16 FLuc: -7%; Luc counter: 2%; RORg inh: -24%

What do the screens show for `CCNC(=S)Nc1ccc(OCc2nc3ccccc3s2)cc1`?
Gal4-VP16 FLuc: 16µM*; RORg inh: 13µM*

Results for O=C(/C=C/c1ccc(S(=O)(=O)N2CCOCC2)cc1)NC(=S)Nc1ccc(N2CCOCC2)cc1 ?
Gal4-VP16 FLuc: -16%; Luc counter: -2%; RORg inh: 5.6µM*

Results for COc1ccc(C(=O)N2CCC3(CCCN(Cc4nccs4)C3)CC2)cc1 ?
Gal4-VP16 FLuc: 6%; Luc counter: -4%; RORg inh: 23%

How did O=C(NCc1cccnc1)c1nc(-c2ccc(C(F)(F)F)cc2)no1 do in these assays?
Gal4-VP16 FLuc: 3.2µM*; Luc counter: 0%; RORg inh: inconclusive

What do the screens show for `COc1ccc(Cl)cc1NC(=O)C/C(C)=N/NC(=O)COc1ccc(C)cc1`?
Gal4-VP16 FLuc: -2%; RORg inh: 11µM*

Results for Cc1nnc(SCC(=O)N2CC(=O)Nc3ccccc32)n1Cc1ccccc1 ?
Gal4-VP16 FLuc: -8%; Luc counter: -3%; RORg inh: 14%

What do the screens show for `Cc1cc(Nc2ccc(Cl)cc2)n2ncnc2n1`?
Gal4-VP16 FLuc: 5%; RORg inh: -3%

What do the screens show for `Cn1c(=O)c2c(nc(CN3CCN(CCO)CC3)n2Cc2cccc3ccccc23)n(C)c1=O`?
Gal4-VP16 FLuc: -1%; Luc counter: -3%; RORg inh: -24%

What do the screens show for `O=C(O)c1ccc(CNCc2ccc(Cl)cc2)cc1`?
Gal4-VP16 FLuc: -5%; Luc counter: 1%; RORg inh: -36%

What do the screens show for `CC1=CC(C)(C)Nc2ccc(OC(=O)C(C)N3C(=O)c4ccccc4C3=O)cc21` (stereo not drawn)?
Gal4-VP16 FLuc: 11µM*; Luc counter: 1%; RORg inh: inconclusive

Results for Fc1cccc(F)c1/C=N/NC(=S)Nc1cccnc1 ?
Gal4-VP16 FLuc: 3.5µM*; Luc counter: -2%; RORg inh: 1.3µM*

How did COc1ccc2oc(=O)c(/C(C)=N/NC(=O)c3ccncc3)cc2c1 do in these assays?
Gal4-VP16 FLuc: inconclusive; Luc counter: 4%; RORg inh: 13µM*

What do the screens show for `Cc1ccccc1OCCC(=O)OCC(=O)Nc1ccc(C(N)=O)cc1`?
Gal4-VP16 FLuc: 5%; RORg inh: 9%

What do the screens show for `Cn1cc(CNCc2ccc(-n3cccn3)cc2)c(-c2ccccc2F)n1`?
Gal4-VP16 FLuc: 11µM*; Luc counter: 3%; RORg inh: inconclusive

What do the screens show for `O=C(CO/N=C/c1c(Cl)cccc1Cl)NNC(=O)c1cccc(Cl)c1`?
Gal4-VP16 FLuc: 2%; RORg inh: -16%

What do the screens show for `O=C(O)CSc1ncnc2c1oc1ccccc12`?
Gal4-VP16 FLuc: -8%; RORg inh: 6%

How did CC(C)N1C(=O)c2ccccc2N(Cc2ccccc2)S1(=O)=O do in these assays?
Gal4-VP16 FLuc: -8%; RORg inh: 10%

How did Cc1ccc(CN(CC(=O)N/N=C/c2ccco2)S(=O)(=O)c2ccc(C)cc2)cc1 do in these assays?
Gal4-VP16 FLuc: 11%; Luc counter: -2%; RORg inh: 44%

What do the screens show for `N/C(Cc1ccccc1)=N\OC(=O)c1cccc2ccccc12`?
Gal4-VP16 FLuc: 8.9µM*; Luc counter: -6%; RORg inh: -7%

What do the screens show for `CC(=O)NCCOC(=O)c1nn(Cc2ccccc2)c(=O)c2ccccc12`?
Gal4-VP16 FLuc: 14%; RORg inh: 10%

How did COc1ccc(Oc2ncc3nc(-c4ccccc4)c(=O)n(C4CC4)c3n2)cc1 do in these assays?
Gal4-VP16 FLuc: 5%; Luc counter: 0%; RORg inh: -8%

What do the screens show for `O=C(NNC(=O)c1ccc([N+](=O)[O-])o1)c1ccccc1`?
Gal4-VP16 FLuc: 18µM*; Luc counter: -1%; RORg inh: 11µM*

What do the screens show for `COc1cc(OC)c(C(=O)OCCCOC(=O)c2cc(OC)c(OC)cc2OC)cc1OC`?
Gal4-VP16 FLuc: 10µM*; RORg inh: 7.9µM*

What do the screens show for `CC(C)OCc1c(C(=O)OC/C(O)=C(\C#N)c2nc3ccccc3[nH]2)oc2ccccc12`?
Gal4-VP16 FLuc: -21%; Luc counter: 1%; RORg inh: -40%

Results for CN1CCN(c2ccccc2NC(=O)c2cccs2)CC1 ?
Gal4-VP16 FLuc: -2%; RORg inh: -19%

What do the screens show for `Cc1cccc(/C=C\c2ccccc2)n1`?
Gal4-VP16 FLuc: -6%; Luc counter: 11µM*; RORg inh: inconclusive

What do the screens show for `CCCCn1nc2cc(C(=O)NCC34CC5CC(CC(C5)C3)C4)ccc2c1OC`?
Gal4-VP16 FLuc: -12%; Luc counter: -2%; RORg inh: 0%

Results for Cc1ccc2nc(-c3ccc(O)cc3)oc2c1 ?
Gal4-VP16 FLuc: 7.1µM*; RORg inh: 2.5µM*

What do the screens show for `Cc1ccc(NC(=O)CN(C)C(=O)c2ccc(C(F)(F)F)cc2)cc1`?
Gal4-VP16 FLuc: 2%; Luc counter: 0%; RORg inh: 40%

Results for COc1cccc(/C=C2\SC(=S)N(CCC(=O)NNC(=O)c3ccccc3OC)C2=O)c1 ?
Gal4-VP16 FLuc: -16%; RORg inh: inconclusive

Results for CC(C)C(c1nnnn1C(C)(C)C)N1CCC(Cc2ccccc2)CC1 (stereo not drawn) ?
Gal4-VP16 FLuc: 22µM*; Luc counter: 2%; RORg inh: inconclusive

Results for CCOC(=O)N1CCN(C(=O)CCNS(=O)(=O)c2ccc3c(c2)c(=O)n(C)c(=O)n3C)CC1 ?
Gal4-VP16 FLuc: -12%; Luc counter: -1%; RORg inh: 0%

Results for Cc1nc(C)c(C(=O)N/N=C/c2cc(Br)ccc2O)s1 ?
Gal4-VP16 FLuc: 7.9µM*; RORg inh: 3.2µM*

Results for O=C(NC(Cc1ccccc1)C(=O)OCC(=O)N1CCc2ccccc21)c1ccco1 (stereo not drawn) ?
Luc counter: -3%; RORg inh: -35%[0.365 µM]

Screens from PubChem.
